Potency, outcome and activity change, positive = activation data for 8 molecules are collected here from PubChem BioAssay (Tox21).

Where “and” joins values, the source holds several entries; their conditions need not be identical. Identical values can stand only once. A number with no mark means an inactive call. Inconclusive results are not listed. Calls of active or inactive are those of the source. Unless noted, the call rests on the fitted dose curve; in most records, active means well fitted curve in the direction sought with a large enough effect in the repeat runs; inconclusive means weak or mixed curves; inactive means no such curve, though single readings can be large; an effect the other way counts as inactive or inconclusive.

Test [1] in a line: qHTS assay to identify small molecule antagonists of the estrogen related receptor (ERR) signaling pathway from Tox21 library - cell viability counter screen (AID 1224834). Further: nearly all actives have a fitted effect of over 30% in size. A digest of the protocol: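 Seeded ERR cells were rested 6 h at 37 C/5% CO2 before compounds, positive and negative controls or DMSO were added. Incubation continued for 17.5 h, and viability was then quantified by CellTiter-Fluor fluorescence.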
A general note: qHTS replaces the single test concentration by a dilution series.

Test [2] addresses Luciferin 4-monooxygenase (Photinus pyralis) (UniProt P08659). The experiment in a line: qHTS assay to identify small molecule inhibitors of firefly luciferase (AID 1224835). Further: nearly all actives have a fitted effect of over 25% in size. A digest of the protocol: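 Inhibition of purified Photinus luciferase is measured by luminescence. Substrate levels (D-luciferin, ATP) sit at their KM values. Each compound is tested in a concentration series.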

Test [3] is described as follows: qHTS assay to identify small molecule agonists of the constitutive androstane receptor (CAR) signaling pathway - cell viability counter screen (AID 1224836). Further: nearly all actives have a fitted effect of over 45% in size. A digest of the protocol: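 Fluorescence from CellTiter-Fluor indicates live cells after 23 h exposure. The human hepatoma line expresses hCAR and a CYP2B6-2.2kb reporter. Incubation medium contains 0.75 uM PK11195 (final).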

The target of test [4] is Nuclear receptor subfamily 1 group I member 3 (Homo sapiens) (UniProt Q14994). The experiment in a line: qHTS assay to identify small molecule agonists of the constitutive androstane receptor (CAR) signaling pathway (AID 1224839). Further: nearly all actives have a fitted effect of over 15% in size. Further: potency means the concentration at half of the fitted maximal effect.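 On activation: HepG2 cells stably carrying human CAR and a CYP2B6 luciferase reporter.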 A digest of the protocol:
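Stable hCAR/CYP2B6-2.2kb HepG2 line in DMEM with 10% FBS; compounds (15 concentrations) and 0.75 uM PK11195 final, 24 h at 37 C/5% CO2, then ONE-Glo luminescence after 30 min.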

A short description of test [5]: qHTS assay to identify small molecule antagonists of the estrogen related receptor signaling pathway with the pleiotropic PPARgamma coactivator (PGC) from Tox21 10K library - cell viability counter screen (AID 1224840; active means well fitted cell-killing curve with a large enough effect in the repeat runs, not every such curve was filed as active; further: nearly all actives have a fitted effect of over 40% in size). A digest of the protocol:
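Seeded PGC/ERR cells (2,000/well, 6 h, 37 C/5% CO2) get compound by pin tool; 17.5 h incubation at 37 C; CellTiter-Fluor added, 30 min, fluorescence measured.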

A short description of test [6]: qHTS assay to identify small molecule antagonists of the estrogen related receptor signaling pathway with the pleiotropic PPARgamma coactivator (PGC) from Tox21 10K library (AID 1224841; call rule not given here; further: actives are mostly falling curves and most rising ones were filed inactive; nearly all actives have a fitted effect of over 50% in size). Put shortly: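 Test chemicals dissolved in DMSO were applied to pre-incubated (6 h) PGC/ERR cells at 2,000 cells/well for an 18 h, 37 C treatment; reporter luminescence was then read using One-Glo.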

Test [7] can be described thus: qHTS assay to identify small molecule agonists of the estrogen related receptor signaling pathway with the pleiotropic PPARgamma coactivator (PGC) from Tox21 10K library (AID 1224842). Further: nearly all actives have a fitted effect of over 15% in size. A digest of the protocol: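 Luminescence from One-Glo (30 min, room temperature) measured after PGC/ERR cells had 18 h at 37 C with pinned compound (23 nL in DMSO). Cells had been seeded at 2,000 per well and pre-incubated 6 h.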

In test [8] the target is Thyrotropin receptor (Homo sapiens) (UniProt P16473). The experiment in a line: qHTS assay to identify small molecule agonists of the thyroid stimulating hormone receptor (TSHR) signaling pathway (AID 1224843; calls by dose curve; further: nearly all actives have a fitted effect of over 45% in size). Put shortly:
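Agonist activity read as cAMP rise via d2/cryptate HTRF competition, 1 h room-temperature detection, in HEK293 cells expressing TSHR. Fifteen-point titrations, each run in triplicate, with a 30 min room-temperature incubation beforehand.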

The nature of test [9]: qHTS assay to identify small molecule agonists of the hypoxia (HIF-1) signaling pathway - cell viability counter screen (AID 1224844; calls by dose curve; further: nearly all actives have a fitted effect of over 50% in size). Put shortly: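 HRE-bla ME-180; 0.5% dFBS; cpd 17 h, 37C, 5% CO2; CellTiter-Glo lum., 30 min RT, post-FRET read, same wells.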
A short description of test [10]: qHTS assay to identify small molecule agonists of H2AX (AID 1224845; active means well fitted activation curve with a large enough effect in the signal ratio in the repeat runs, not every such curve was filed as active; the % refers to the signal ratio). A digest of the protocol:
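Phospho-H2AX Ser139 measured by HTRF (ex 320 nm; em 665 and 620 nm) after 24 hr antibody incubation. Compounds, 15 concentrations, 0.76% DMSO, were applied to CHO-K1 cells for 3hr at 37C before lysis.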

Test [11] is described as follows: qHTS assay to identify small molecule agonists of the hypoxia (HIF-1) signaling pathway (AID 1224846; active means well fitted activation curve with a large enough effect in the signal ratio in the repeat runs, not every such curve was filed as active; the % refers to the signal ratio). A digest of the protocol: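 Reporter induction in HRE-bla ME-180 cells is taken as agonism: cells sit 5 hrs after plating, receive compounds or DMSO only, incubate 17 hrs at 37C under 5% CO2, and are loaded with CCF4-AM for beta-lactamase FRET measurement.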
A short description of test [12]: qHTS assay to identify small molecule agonists of H2AX - cell viability counter screen (AID 1224847; calls by dose curve; further: top concentration of the series differs between compounds; nearly all actives have a fitted effect of over 30% in size). A digest of the protocol:
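Viability of CHO-K1 (wild type) cells after 3 hr compound exposure was measured by CellTiter-Glo luminescence.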

Test [13] can be described thus: qHTS assay to identify small molecule antagonists of the estrogen related receptor (ERR) signaling pathway from Tox21 library (AID 1224848). Further: nearly all actives have a fitted effect of over 50% in size. Put shortly: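 Luciferase luminescence (ONE-Glo, 30 min room temperature) was the read-out. Cells of the NTP-supplied ERR line, 2,000 per well, were given 6 h at 37 C before compound addition in DMSO and 18 h exposure at 37 C.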

A short description of test [14]: qHTS assay to identify small molecule agonists of the estrogen related receptor (ERR) signaling pathway from Tox21 library (AID 1224849; calls by dose curve; further: nearly all actives have a fitted effect of over 15% in size). The following applies: ERR reporter cell line, ONE-Glo luciferase, 18 h. Put shortly:
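Tox21 compounds tested for ERR agonism in an NTP reporter cell line: 18 h treatment at 37 C, then ONE-Glo luminescence.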

Test [15] can be described thus: qHTS RealTime-Glo MT Cell Viability Assay in HepG2 cells - 24 hour (AID 1224867). Further: nearly all actives have a fitted effect of over 50% in size. A digest of the protocol: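 Tox21 10K library screened in qHTS format on HepG2 cells carrying RealTime-Glo reagents. Compounds were added after a 5 h preincubation, and the luminescent signal from continuous culture was measured repeatedly during 40 h treatment.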
A short description of test [16]: qHTS RealTime-Glo MT Cell Viability Assay in HEK293 cells - 32 hour (AID 1224868). Put shortly:
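Luminescence generated by NanoLuc from substrate produced by living HEK293 cells served as the viability signal. Each value reflects the reading at its stated time point during continuous 40 h compound exposure at 37 C.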

The nature of test [17]: A CellTox Green Cytotoxicity Assay to monitor cytotoxicity in HEK293 cells - 0 hour (AID 1224869). Further: nearly all actives have a fitted effect of over 50% in size. Put shortly:
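Tox21 screen in HEK293: membrane-impermeant cyanine dye fluoresces on binding dead-cell DNA; compound pinned 5 h post-seeding, plates held at 37 C, signal read repeatedly through 40 h.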

Test [18] is described as follows: qHTS assay to identify small molecule antagonists of the constitutive androstane receptor (CAR) signaling pathway - cell viability counter screen (AID 1224837). Further: nearly all actives have a fitted effect of over 45% in size. Put shortly: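 To flag cytotoxic false antagonists, HepG2 hCAR/CYP2B6-2.2kb cells were treated 23 hr with 15-concentration compound series and 50 nM CITCO at 37 C/5% CO2; CellTiter-Fluor fluorescence was the measured end point.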

Test [19] addresses Nuclear receptor subfamily 1 group I member 3 (Homo sapiens) (UniProt Q14994). The experiment in a line: qHTS assay to identify small molecule antagonists of the constitutive androstane receptor (CAR) signaling pathway (AID 1224838).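 Further: HepG2 cells stably expressing hCAR with CYP2B6 luciferase reporter stimulated by CITCO; nearly all actives have a fitted effect of over 40% in size.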 A digest of the protocol:
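Human hepatoma HepG2 cells expressing hCAR and a CYP2B6 promoter (2.2 kb) luciferase construct; compound titration (15 points) with 50 nM CITCO final, 24 h at 37 C/5% CO2; luminescence via ONE-Glo after 30 min at room temperature.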
On the % scale 0 is the no-effect control and ±100 the full control effect.

Luciferin 4-monooxygenase (Photinus pyralis), sequence (P08659 whole entry, looked up): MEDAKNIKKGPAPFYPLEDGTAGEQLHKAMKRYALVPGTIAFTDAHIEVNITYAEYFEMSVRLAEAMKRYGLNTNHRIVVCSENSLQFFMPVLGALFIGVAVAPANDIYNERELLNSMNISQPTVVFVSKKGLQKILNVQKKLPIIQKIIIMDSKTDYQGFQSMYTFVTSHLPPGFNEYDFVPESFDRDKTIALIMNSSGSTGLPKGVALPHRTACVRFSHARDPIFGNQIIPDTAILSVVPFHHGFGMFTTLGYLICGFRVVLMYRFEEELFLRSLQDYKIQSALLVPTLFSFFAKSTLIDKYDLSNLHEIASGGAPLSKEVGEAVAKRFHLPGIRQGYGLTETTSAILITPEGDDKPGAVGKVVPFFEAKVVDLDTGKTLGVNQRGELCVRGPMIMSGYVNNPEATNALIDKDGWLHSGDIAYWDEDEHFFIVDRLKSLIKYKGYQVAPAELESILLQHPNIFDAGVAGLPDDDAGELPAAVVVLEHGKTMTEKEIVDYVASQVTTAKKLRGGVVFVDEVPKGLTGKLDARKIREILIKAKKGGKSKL
Nuclear receptor subfamily 1 group I member 3 (Homo sapiens), sequence (Q14994 whole entry, looked up): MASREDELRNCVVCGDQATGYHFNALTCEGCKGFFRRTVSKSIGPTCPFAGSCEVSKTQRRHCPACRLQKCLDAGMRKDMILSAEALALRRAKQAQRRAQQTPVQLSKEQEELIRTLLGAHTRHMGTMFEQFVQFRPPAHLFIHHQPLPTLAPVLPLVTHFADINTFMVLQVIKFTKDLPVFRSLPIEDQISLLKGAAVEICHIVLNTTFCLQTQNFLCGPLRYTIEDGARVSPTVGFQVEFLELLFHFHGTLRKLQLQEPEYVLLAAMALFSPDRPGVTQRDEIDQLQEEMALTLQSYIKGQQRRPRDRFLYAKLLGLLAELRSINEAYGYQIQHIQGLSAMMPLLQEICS
Thyrotropin receptor (Homo sapiens), sequence (P16473 whole entry, looked up): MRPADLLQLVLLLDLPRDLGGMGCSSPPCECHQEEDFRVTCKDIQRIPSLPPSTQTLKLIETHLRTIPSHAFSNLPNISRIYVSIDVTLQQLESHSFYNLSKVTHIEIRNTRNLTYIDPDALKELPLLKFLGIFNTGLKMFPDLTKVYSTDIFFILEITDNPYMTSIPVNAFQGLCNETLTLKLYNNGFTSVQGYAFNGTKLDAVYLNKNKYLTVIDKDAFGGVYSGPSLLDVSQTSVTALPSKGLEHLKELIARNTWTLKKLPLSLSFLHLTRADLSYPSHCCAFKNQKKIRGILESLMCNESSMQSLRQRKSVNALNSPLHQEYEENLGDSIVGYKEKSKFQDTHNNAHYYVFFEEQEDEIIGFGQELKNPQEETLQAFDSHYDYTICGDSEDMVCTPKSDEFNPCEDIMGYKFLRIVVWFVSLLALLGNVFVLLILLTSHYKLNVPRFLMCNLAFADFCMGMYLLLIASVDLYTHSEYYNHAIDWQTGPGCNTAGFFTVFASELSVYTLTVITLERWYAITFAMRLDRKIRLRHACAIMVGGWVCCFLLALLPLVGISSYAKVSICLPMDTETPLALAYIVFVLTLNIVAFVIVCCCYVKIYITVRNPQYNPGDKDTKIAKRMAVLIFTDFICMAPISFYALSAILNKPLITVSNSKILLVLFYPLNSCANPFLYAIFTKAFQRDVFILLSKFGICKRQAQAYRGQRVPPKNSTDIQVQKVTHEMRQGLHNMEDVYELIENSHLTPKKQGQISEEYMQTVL

As for `O=S(=O)(O)CCS`, the Potency result in test [1], in [2], in test [3], in test [4], in test [5] and in test [6] was “inactive” in each case. The Potency result in [7], in test [8], in test [9], in test [10], in [12] and in test [13] was “inactive” in each case. Moreover, the Potency result in [15], in [16] and in test [17] was “inactive” in each case. For the same molecule, in test [11], the call was inactive. For the same molecule, the activity change, positive = activation was -0.0445% in test [14] (at 42.5 µM (top of the series)) and -7.56% in [14] (at 92.4 µM (top of the series)).
Take `CC1(C)O[C@@H]2C[C@H]3[C@@H]4C[C@H](F)C5=CC(=O)CC[C@]5(C)[C@H]4[C@@H](O)C[C@]3(C)[C@]2(C(=O)CO)O1`: the Potency result in test [1], in test [2], in test [3], in test [18], in test [5] and in [6] was “inactive” each time. Also, the Potency entry in test [7], in test [8], in test [9], in test [10], in test [12] and in [13] was “inactive” in each case. Also, the Potency result in [15], in [16] and in test [17] was “inactive” in each case. In test [11], the molecule was classed as inactive. Also, the activity change, positive = activation is -3.03% in test [14] (at 42.5 µM (top of the series)) and -6.71% in test [14] (at 92.4 µM (top of the series)).
In the case of `Nc1nc2ncc(CNc3ccc(C(=O)N[C@@H](CCC(=O)O)C(=O)O)cc3)nc2c(=O)[nH]1`, the Potency entry in [1], in [2], in test [3], in test [19], in test [4] and in [5] was “inactive” each time. Besides, the Potency result in test [8], in test [9], in test [10], in test [12], in test [15] and in [16] was “inactive” in each case.
Regarding `CC1(C)CC(N=C=O)CC(C)(CN=C=O)C1` (configuration not stated), the Potency entry in test [1], in test [2], in [3], in test [18], in [4] and in test [5] was “inactive” throughout. Also, the Potency entry in test [8], in test [9], in [10], in test [15], in test [16] and in [17] was “inactive” in each case.
For `CCc1ccccc1O`, the Potency result in test [1], in [2], in [3], in [18], in test [4] and in test [5] was “inactive” each time. Moreover, the Potency entry in [8], in test [9], in [10], in test [15], in test [16] and in test [17] was “inactive” each time.
In the case of `Cc1cc(O)cc(C)c1Cl`, the Potency result in test [1], in test [2], in test [3], in [18], in test [5] and in test [8] was “inactive” each time. The Potency result in [9], in test [10], in test [15], in [16] and in test [17] was “inactive” throughout.
`O=Nc1ccc(O)cc1`: the Potency result in test [1], in test [2], in test [3], in test [19], in test [4] and in [5] was “inactive” each time. The Potency entry in [8], in test [9], in test [15] and in test [16] was “inactive” in each case. For the same molecule, the outcome in test [11] was inactive.
For the molecule `CCCCC(CC)COC(=O)/C=C\C(=O)OCC(CC)CCCC` (configuration not stated), the Potency entry in test [1], in [2], in [3], in [19], in test [5] and in test [6] was “inactive” each time. For the same molecule, the Potency result in test [7], in test [8], in test [9], in test [10], in [12] and in [13] was “inactive” throughout. The Potency result in test [15], in [16] and in [17] was “inactive” in each case. In addition, in test [4], the Potency was 61.1 µM (active). In addition, the result in test [11] was inactive. Moreover, the activity change, positive = activation in test [14] (at 92.4 µM (top of the series)) was -6.56% and 3.66%.
